# In PubChem BioAssay (NCATS):
# Assays:
# [1] = qHTS profiling of the MIPE4 collection as inhibitors of Plasmodium falciparum (3D7) proliferation (AID 743344);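 note: scaled between DMSO vehicle wells and 0.29 µM artemisinin as full inhibition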; conditions: P. falciparum 3D7 in erythrocytes, SYBR Green DNA fluorescence, 72 h; at 28.5 µM
# Method in brief: (§1)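 Erythrocytes infected with P. falciparum (0.3% parasitemia, 2.5% hematocrit) incubated with compounds 72 h at 37 C, 5% CO2. Lysis with saponin/Triton buffer containing SYBR Green I, overnight at room temperature in the dark; DNA fluorescence (485/535 nm) normalised to 0.29 uM artemisinin and DMSO.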
# [2] = qHTS profiling of the MIPE4 collection as inhibitors of Plasmodium falciparum (DD2) proliferation (Rep 2) (AID 743346); conditions: P. falciparum Dd2 in erythrocytes, SYBR Green DNA, 72 h; at 28.5 µM
# Method in brief: as §1
# [3] = qHTS profiling of the MIPE4 collection as inhibitors of Plasmodium falciparum (HB3) proliferation (AID 743347);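 note: plate controls were DMSO vehicle wells for no effect and artemisinin wells for full effect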; conditions: P. falciparum HB3 in erythrocytes, SYBR Green DNA, 72 h; at 28.5 µM
# Method in brief: as §1
Structure (SMILES),"parasite growth, % of DMSO control [1] [%]","parasite growth, % of control (lower = inhibition) [2] [%]","growth, % of control [3] [%]"
CC(=Cc1csc(C)n1)[C@@H]1C[C@H]2O[C@@H]2CCC[C@H](C)[C@@H](O)[C@@H](C)C(=O)C(C)(C)[C@@H](O)CC(=O)O1,14.6,36.4,12.9
CCNC(=O)C[C@@H]1N=C(c2ccc(Cl)cc2)c2cc(OC)ccc2-n2c(C)nnc21,76.4,99.1,94.6
C[C@H]1CCCC=CC2C[C@H](O)C[C@@H]2[C@H](O)C=CC(=O)O1 (some centres undefined),4.99,9.15,2.99
